The values that follow come from article PMC7862700, “An all-to-all approach to the identification of sequence-specific readers for epigenetic DNA modifications on cytosine”.

Experiment in all cases: DAPPL (digital affinity profiling via proximity ligation, sequencing); 10 mM Tris-HCl pH 7.5, 50 mM NaCl, 1 mM DTT, 4% glycerol, room temperature, 30 min; GST-TFs on glutathione beads, 16-mer random dsDNA library, 0.1% formaldehyde crosslink after washing; high values mean tight binding
Holding throughout (conditions): protein: recombinant; tags: N-terminal GST; dsDNA, one strand shown

One assay addresses T1, GABPA (Homo sapiens, UniProt Q06546 1-454).
T1 sequence: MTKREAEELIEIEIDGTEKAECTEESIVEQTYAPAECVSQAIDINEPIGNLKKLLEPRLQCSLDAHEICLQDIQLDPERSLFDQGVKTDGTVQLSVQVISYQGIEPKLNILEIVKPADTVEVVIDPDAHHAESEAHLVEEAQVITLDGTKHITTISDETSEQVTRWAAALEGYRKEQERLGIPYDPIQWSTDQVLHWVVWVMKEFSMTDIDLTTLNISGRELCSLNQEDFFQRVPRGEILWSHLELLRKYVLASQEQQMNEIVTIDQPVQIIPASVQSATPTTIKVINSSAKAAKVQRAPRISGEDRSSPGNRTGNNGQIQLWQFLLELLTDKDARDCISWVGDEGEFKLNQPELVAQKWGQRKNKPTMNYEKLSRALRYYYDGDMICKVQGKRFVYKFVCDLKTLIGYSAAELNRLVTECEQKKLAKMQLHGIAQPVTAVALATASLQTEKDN
A digest of the protocol: (§1)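 Each value of binding signal is a hexamer's read frequency for a factor divided by the same hexamer's frequency in the tag-only sample. Barcoded, bead-captured GST fusions of human transcription factors made in yeast were pooled with that sample and incubated with 200 nmole of a random double-stranded 16-mer DNA library in Tris/NaCl/DTT/glycerol buffer at room temperature for 30 min. Washing, 0.1% formaldehyde crosslinking, proximity ligation, PCR and Illumina NextSeq500 sequencing followed.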

A further assay concerns the target SPI1 (Homo sapiens, UniProt P17947 1-270). The method, boiled down: as §1
Another assay deals with ETV5 (Homo sapiens, UniProt P41161 1-510). The method, boiled down:
as §1

Another assay deals with T2, ELK4 (Homo sapiens, UniProt P28324-2 1-405).
T2 sequence: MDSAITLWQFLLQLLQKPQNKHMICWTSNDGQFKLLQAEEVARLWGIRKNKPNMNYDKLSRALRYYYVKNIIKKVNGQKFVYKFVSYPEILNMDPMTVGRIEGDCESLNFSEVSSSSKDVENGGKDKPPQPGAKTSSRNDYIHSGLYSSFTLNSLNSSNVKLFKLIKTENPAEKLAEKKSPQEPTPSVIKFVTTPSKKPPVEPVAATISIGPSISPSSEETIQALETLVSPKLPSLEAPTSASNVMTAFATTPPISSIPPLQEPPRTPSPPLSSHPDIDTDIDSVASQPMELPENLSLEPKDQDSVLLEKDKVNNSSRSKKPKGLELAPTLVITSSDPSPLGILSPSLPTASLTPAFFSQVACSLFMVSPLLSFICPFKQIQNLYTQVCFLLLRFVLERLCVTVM
A digest of the protocol:
as §1

In another assay the target is T3, ETV7 (Homo sapiens, UniProt Q9Y603 1-341).
T3 sequence: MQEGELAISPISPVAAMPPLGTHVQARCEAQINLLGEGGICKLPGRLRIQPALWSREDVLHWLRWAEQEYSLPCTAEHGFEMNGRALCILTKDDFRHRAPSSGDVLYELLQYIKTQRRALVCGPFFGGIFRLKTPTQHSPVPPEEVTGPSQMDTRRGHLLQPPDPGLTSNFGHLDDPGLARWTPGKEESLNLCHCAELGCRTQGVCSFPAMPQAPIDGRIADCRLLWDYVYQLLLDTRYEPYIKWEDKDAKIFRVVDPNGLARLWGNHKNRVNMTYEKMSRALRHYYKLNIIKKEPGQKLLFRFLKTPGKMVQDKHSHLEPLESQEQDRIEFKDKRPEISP
The method, boiled down:
as §1

The target of a further assay is T4, ELK1 (Homo sapiens, UniProt P19419 1-428).
T4 sequence: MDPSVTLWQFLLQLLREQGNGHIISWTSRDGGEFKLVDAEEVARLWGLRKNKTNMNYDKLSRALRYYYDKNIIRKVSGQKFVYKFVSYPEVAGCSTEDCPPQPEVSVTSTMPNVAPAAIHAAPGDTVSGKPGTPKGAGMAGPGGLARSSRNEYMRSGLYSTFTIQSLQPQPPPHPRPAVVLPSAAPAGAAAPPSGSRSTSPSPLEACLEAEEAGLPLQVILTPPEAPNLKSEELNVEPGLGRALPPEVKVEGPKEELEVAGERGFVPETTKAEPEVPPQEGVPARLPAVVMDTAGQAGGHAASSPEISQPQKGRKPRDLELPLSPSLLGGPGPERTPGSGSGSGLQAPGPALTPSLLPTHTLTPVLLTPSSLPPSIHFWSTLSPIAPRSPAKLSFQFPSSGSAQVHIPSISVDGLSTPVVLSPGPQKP
A digest of the protocol: as §1

A further assay deals with T5, EHF (Homo sapiens, UniProt Q9NZC4 1-300).
T5 sequence: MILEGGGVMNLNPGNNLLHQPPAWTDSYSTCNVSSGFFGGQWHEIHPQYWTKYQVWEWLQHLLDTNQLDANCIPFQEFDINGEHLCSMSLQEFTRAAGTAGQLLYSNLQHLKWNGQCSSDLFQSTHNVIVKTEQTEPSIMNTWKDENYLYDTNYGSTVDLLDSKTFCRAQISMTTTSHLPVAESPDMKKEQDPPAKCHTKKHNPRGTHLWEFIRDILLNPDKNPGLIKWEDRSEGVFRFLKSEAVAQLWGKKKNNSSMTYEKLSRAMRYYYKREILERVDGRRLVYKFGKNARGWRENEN
The method, boiled down: as §1

Another assay has as its target SPIB (Homo sapiens, UniProt Q01892 1-262). A digest of the protocol:
as §1

The target in a further assay is T6, SPIC (Homo sapiens, UniProt Q8N5J4 1-248).
T6 sequence: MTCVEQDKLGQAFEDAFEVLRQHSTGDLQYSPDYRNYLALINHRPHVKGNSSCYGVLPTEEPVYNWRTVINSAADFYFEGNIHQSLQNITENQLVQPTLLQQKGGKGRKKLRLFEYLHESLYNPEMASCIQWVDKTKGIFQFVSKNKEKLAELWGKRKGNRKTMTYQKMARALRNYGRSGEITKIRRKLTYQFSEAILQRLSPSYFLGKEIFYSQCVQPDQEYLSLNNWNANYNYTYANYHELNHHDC
A digest of the protocol:
as §1

For the next assay, the target named is T7, ETV3L (Homo sapiens, UniProt Q6ZN32 1-361).
T7 sequence: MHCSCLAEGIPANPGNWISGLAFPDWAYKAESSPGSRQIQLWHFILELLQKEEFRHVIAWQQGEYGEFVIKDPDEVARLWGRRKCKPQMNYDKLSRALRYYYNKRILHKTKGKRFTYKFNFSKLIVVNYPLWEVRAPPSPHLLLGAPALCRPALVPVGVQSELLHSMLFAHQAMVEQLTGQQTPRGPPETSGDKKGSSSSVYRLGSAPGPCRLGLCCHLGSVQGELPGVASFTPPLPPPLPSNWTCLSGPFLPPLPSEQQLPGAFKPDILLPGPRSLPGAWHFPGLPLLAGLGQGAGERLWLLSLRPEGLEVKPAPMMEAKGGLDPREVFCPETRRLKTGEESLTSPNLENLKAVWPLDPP
The method, boiled down:
as §1

The target in another assay is T8, ETV3 (Homo sapiens, UniProt P41162-2 1-143).
T8 sequence: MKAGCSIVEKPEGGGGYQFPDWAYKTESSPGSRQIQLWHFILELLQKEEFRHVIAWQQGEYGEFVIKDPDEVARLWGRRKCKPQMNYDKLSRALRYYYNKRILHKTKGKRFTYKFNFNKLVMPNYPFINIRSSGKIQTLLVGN
The method, boiled down:
as §1

The next assay has as its target T9, ERG (Homo sapiens, UniProt P11308 1-479).
T9 sequence: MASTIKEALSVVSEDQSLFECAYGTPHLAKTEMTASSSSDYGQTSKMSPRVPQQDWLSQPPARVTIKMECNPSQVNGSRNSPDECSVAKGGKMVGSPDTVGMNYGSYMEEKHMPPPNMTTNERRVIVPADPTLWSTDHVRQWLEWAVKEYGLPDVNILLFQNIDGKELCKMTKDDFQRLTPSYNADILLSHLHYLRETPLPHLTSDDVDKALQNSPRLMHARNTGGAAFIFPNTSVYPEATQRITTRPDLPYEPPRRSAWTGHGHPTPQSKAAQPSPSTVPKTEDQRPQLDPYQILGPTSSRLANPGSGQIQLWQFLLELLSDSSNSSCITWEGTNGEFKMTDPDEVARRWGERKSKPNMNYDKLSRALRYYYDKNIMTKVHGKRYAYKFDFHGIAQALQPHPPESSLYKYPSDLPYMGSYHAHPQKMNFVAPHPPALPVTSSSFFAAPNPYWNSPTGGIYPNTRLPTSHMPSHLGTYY
The method, boiled down: as §1

Another assay has as its target ETV1 (Homo sapiens, UniProt P50549 1-477). The method, boiled down:
as §1

Another assay concerns the target T10, SPDEF (Homo sapiens, UniProt O95238 1-335).
T10 sequence: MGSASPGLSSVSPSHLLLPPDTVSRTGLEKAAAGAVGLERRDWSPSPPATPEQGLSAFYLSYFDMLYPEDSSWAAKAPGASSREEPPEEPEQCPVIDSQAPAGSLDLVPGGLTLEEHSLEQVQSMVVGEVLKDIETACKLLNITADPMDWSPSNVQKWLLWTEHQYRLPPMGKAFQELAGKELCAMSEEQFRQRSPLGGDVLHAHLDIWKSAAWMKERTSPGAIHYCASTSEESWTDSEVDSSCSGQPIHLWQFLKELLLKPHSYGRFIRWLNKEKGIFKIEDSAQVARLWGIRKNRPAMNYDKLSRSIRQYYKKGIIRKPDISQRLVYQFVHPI
A digest of the protocol: as §1

Chain of ETV5 (P41161 whole entry): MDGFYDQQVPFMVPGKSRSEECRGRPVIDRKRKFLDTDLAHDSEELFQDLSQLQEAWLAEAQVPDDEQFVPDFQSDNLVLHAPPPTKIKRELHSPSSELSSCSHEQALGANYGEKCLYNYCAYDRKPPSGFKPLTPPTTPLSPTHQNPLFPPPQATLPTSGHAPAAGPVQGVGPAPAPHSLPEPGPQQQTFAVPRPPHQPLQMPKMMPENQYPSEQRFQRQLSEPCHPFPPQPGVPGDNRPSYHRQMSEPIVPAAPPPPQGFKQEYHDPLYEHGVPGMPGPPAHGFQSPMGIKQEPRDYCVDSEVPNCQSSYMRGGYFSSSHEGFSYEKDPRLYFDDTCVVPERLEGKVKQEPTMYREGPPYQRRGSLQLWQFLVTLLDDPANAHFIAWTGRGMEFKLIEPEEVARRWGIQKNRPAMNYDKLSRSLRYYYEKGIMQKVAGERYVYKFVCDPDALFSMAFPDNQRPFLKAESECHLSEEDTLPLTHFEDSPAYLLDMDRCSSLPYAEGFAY
Chain of ETV1 (P50549 whole entry): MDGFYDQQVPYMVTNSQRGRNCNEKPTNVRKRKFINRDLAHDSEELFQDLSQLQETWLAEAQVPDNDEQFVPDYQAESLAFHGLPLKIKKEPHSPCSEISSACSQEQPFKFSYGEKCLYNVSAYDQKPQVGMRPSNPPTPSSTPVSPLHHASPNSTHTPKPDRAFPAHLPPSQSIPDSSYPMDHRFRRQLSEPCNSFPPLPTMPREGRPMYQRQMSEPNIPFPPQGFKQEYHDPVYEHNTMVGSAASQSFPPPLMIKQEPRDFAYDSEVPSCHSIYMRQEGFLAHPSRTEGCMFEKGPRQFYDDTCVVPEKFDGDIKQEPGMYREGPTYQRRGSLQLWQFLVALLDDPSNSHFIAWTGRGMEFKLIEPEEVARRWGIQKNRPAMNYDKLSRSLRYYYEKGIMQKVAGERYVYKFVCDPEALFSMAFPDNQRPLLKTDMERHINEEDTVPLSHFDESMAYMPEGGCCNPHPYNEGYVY
Chain of SPIB (Q01892 whole entry): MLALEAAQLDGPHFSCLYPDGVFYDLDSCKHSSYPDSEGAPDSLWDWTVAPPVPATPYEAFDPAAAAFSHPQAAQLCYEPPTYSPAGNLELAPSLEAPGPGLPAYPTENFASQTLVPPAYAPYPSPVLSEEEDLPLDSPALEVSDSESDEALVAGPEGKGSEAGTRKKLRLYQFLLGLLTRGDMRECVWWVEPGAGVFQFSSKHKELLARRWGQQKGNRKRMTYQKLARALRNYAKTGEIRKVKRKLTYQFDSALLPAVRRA

Turning to GTTGGT, the binding signal with GABPA is 1.04 fold enrichment (6-mer frequency, TF over GST control); in the assay with SPI1 it was 1.02 fold enrichment (6-mer frequency, TF over GST control); with ETV5 it was 1.01 fold enrichment (6-mer frequency, TF over GST control); in the assay with ELK4, 1.09 fold enrichment (6-mer frequency, TF over GST control); with ETV7 it was 1.02 fold enrichment (6-mer frequency, TF over GST control).
Take CAGTTC: the binding signal with ELK1 is 1.05 fold enrichment (6-mer frequency, TF over GST control); with EHF it was 1.02 fold enrichment (6-mer frequency, TF over GST control); with SPI1, 1.08 fold enrichment (6-mer frequency, TF over GST control); with SPIB it was 1.04 fold enrichment (6-mer frequency, TF over GST control); in the assay with ETV5, 1.04 fold enrichment (6-mer frequency, TF over GST control); in the assay with SPIC, 1.17 fold enrichment (6-mer frequency, TF over GST control). The binding signal with ELK4 was 1.07 fold enrichment (6-mer frequency, TF over GST control); with ETV3L, 1.05 fold enrichment (6-mer frequency, TF over GST control); with ETV3 it was 1.13 fold enrichment (6-mer frequency, TF over GST control).
As for GTCCGG, the binding signal in the assay with ERG is 1.03 fold enrichment (6-mer frequency, TF over GST control); in the assay with ETV5, 1.01 fold enrichment (6-mer frequency, TF over GST control); with ETV1 it was 1 fold enrichment (6-mer frequency, TF over GST control); in the assay with SPDEF, 1.18 fold enrichment (6-mer frequency, TF over GST control); in the assay with ETV3, 1.05 fold enrichment (6-mer frequency, TF over GST control).
